According to PubChem BioAssay (NCATS):
Several values for one entry are separate records, joined by “and”; a condition that tells them apart may be missing. Equal values may be shown once. Results filed as inconclusive are left out. A number with no mark means an inactive call. Activity calls are given as the source filed them. Calls come from the whole dose curve; as a rule, active = well fitted inhibition curve with a large enough effect; inconclusive = small, poorly fitted or top-dose-only effect; inactive = no such curve, though single readings can be large or run the other way.

Each compound was assayed against Retinaldehyde dehydrogenase 3 (Homo sapiens) (UniProt P47895) (assay: qHTS for Inhibitors of the Aldehyde Dehydrogenase Family (ALDH1A3) Validation screen (AID 2061312; note: nearly all actives have a fitted effect of over 45% in size; for activity change, negative = inhibition: % is set by controls: 0 for no effect and ±100 for the full control effect)). Details: ALDH1A3 enzyme inhibition qHTS validation, fluorescence; series mostly up to 42.4 µM; activity change, negative = inhibition: at the top concentration.
Potency is the fitted concentration of half-maximal effect.

Structure (SMILES)	activity change, negative = inhibition	Potency
CN(C(=O)C(c1ccccc1)c1ccccc1)[C@H](CN1CC[C@H](O)C1)c1ccccc1	-24.1% [at 84.7 µM]	
N#Cc1ccccc1-c1cc(-c2ccccn2)cn(-c2ccccc2)c1=O	22.6% [at 84.7 µM]	
CCN1C[C@]2(OC(=O)c3ccccc3NC(C)=O)CC[C@H](OC)[C@@]34[C@@H]2C[C@@H]([C@@H]13)[C@@]1(O)C[C@H](OC)[C@H]2C[C@@H]4[C@]1(O)[C@H]2OC	-43.5% [at 84.7 µM]	
CN1CCCCC1Cn1cc(C(=O)c2cc([N+](=O)[O-])ccc2I)c2ccccc21 (stereo not drawn)	63.6% [at 84.7 µM]	
CCCCCn1cc(C(=O)Oc2cccc3cccnc23)c2ccccc21	-8.89% [at 84.7 µM]	
CCCCCn1cc(C(=O)Cc2ccccc2OC)c2ccccc21	6.94% [at 84.7 µM]	
N#Cc1ccc(N2CCN(C(=O)COc3ccc4[nH]cc(CCN)c4c3)CC2)cc1	-49.8% [at 84.7 µM]	
C1=C2CCCN[C@H]2[C@@H]2C[C@H]1[C@H]1CCCCN1C2	80.4% [at 84.7 µM]	
CN1[C@@H]2CC[C@H]1CC(OC(=O)C1C=Nc3ccccc31)C2 (stereo partly drawn)	-26.8% [at 84.7 µM]	
CC1(C)C(=O)N(c2ccc(C#N)c(C(F)(F)F)c2)C(=S)N1c1ccc(C(N)=O)c(F)c1	14.2% [at 84.7 µM]	
N#Cc1cn([C@@H]2O[C@H](CO)[C@H](O)[C@@H]2O)c2ncnc(N)c12	47.6% [at 84.7 µM]	
O=C(N1CCOCC1)N1CCN(c2ccc(Cl)cc2)CC1	-12% [at 84.7 µM]	
C1=C(c2cnc[nH]2)c2ccsc2CC1		5.62 µM (active)

What follows are compounds tested against Retinal dehydrogenase 2 (Homo sapiens) (UniProt O94788) (assay: qHTS for Inhibitors of the Aldehyde Dehydrogenase Family (ALDH1A2) Confirmation screens (AID 2061314; note: nearly all actives have a fitted effect of over 65% in size; for activity, negative = inhibition: % is set by controls: 0 for no effect and ±100 for the full control effect)). Details: ALDH1A2 enzyme inhibition qHTS confirmation; series mostly up to 45.9 µM; activity, negative = inhibition: at the top concentration.

Structure (SMILES)	Potency	activity, negative = inhibition
O=[N+]([O-])c1ccc2nc(N3CCNCC3)ccc2c1	2.51 µM (active) and 6.31 µM (active)	
CCOC(=O)c1ncn2c1[C@@H]1CCCN1C(=O)c1cc(OC)ccc1-2		-0.371%
COC1=C[C@@H]2[C@@H]3Cc4ccc(OC)c(O)c4[C@]2(CCN3C)CC1=O	7.12 µM (active)	
CCC1NC(=O)C2C(Cl)C(Cl)CN2C(=O)C(CC)NC(=O)CC(c2ccccc2)NC(=O)C(CO)NC1=O (stereo not drawn)		-6.62% [at 25.6 µM]
COc1ccc2c(C(=O)c3ccc(Cl)cc3)c(C)n(CC(=O)O)c2c1		-16.4%
Cc1c(N[C@@H](c2nnc(-c3ccc(C#N)cc3)o2)[C@H](C)O)ccc(C#N)c1Cl		-15.5%

Each compound was assayed against Retinaldehyde dehydrogenase 3 (Homo sapiens) (UniProt P47895) (assay: qHTS for Inhibitors of the Aldehyde Dehydrogenase Family (ALDH1A3) Primary screen (AID 2061315;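 for activity change, negative = inhibition: plate controls were DMSO vehicle for no effect and reference inhibitor for full effect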)). Details: ALDH inhibition qHTS; series mostly up to 56 µM; activity change, negative = inhibition: at the top concentration.

Structure (SMILES)	activity change, negative = inhibition	Potency
CN(C(=O)C(c1ccccc1)c1ccccc1)[C@H](CN1CC[C@H](O)C1)c1ccccc1	-4.88%	
N#Cc1ccccc1-c1cc(-c2ccccn2)cn(-c2ccccc2)c1=O	-13.1%	
CCN1C[C@]2(OC(=O)c3ccccc3NC(C)=O)CC[C@H](OC)[C@@]34[C@@H]2C[C@@H]([C@@H]13)[C@@]1(O)C[C@H](OC)[C@H]2C[C@@H]4[C@]1(O)[C@H]2OC	-3.89%	
CN1CCCCC1Cn1cc(C(=O)c2cc([N+](=O)[O-])ccc2I)c2ccccc21 (stereo not drawn)	18.2%	
CCCCCn1cc(C(=O)Oc2cccc3cccnc23)c2ccccc21	2.57%	
COC1=C[C@@H]2[C@@H]3Cc4ccc(OC)c(O)c4[C@]2(CCN3C)CC1=O	-23.4%	
CCCCCn1cc(C(=O)Cc2ccccc2OC)c2ccccc21	-9.05%	
CCC1NC(=O)C2C(Cl)C(Cl)CN2C(=O)C(CC)NC(=O)CC(c2ccccc2)NC(=O)C(CO)NC1=O (stereo not drawn)	-15.5% [at 28 µM]	
C1=C2CCCN[C@H]2[C@@H]2C[C@H]1[C@H]1CCCCN1C2	12.4%	
C/C=C(/C)C1C=CC2CC(C)CC(C)C2C1/C(O)=C1\C(=O)NC(CC(C)(O)C(=O)O)C1=O (stereo not drawn)	9.68% [at 28 µM]	
CN1[C@@H]2CC[C@H]1CC(OC(=O)C1C=Nc3ccccc31)C2 (stereo partly drawn)	7.9%	
COc1cc(N2CCN(C)CC2)ccc1N		1.26 µM (active)
CC1(C)C(=O)N(c2ccc(C#N)c(C(F)(F)F)c2)C(=S)N1c1ccc(C(N)=O)c(F)c1	2.43%	
COc1ccc2c(C(=O)c3ccc(Cl)cc3)c(C)n(CC(=O)O)c2c1	-4.57%	
N#Cc1cn([C@@H]2O[C@H](CO)[C@H](O)[C@@H]2O)c2ncnc(N)c12	-8.82%	
Cc1c(N[C@@H](c2nnc(-c3ccc(C#N)cc3)o2)[C@H](C)O)ccc(C#N)c1Cl	0.122%	
O=C(N1CCOCC1)N1CCN(c2ccc(Cl)cc2)CC1	6.23%	

What follows are compounds tested against Aldehyde dehydrogenase 1A1 (Homo sapiens) (UniProt P00352) (assay: qHTS for Inhibitors of the Aldehyde Dehydrogenase Family (ALDH1A1) Confirmatory screens (AID 2061316; note: nearly all actives have a fitted effect of over 65% in size; for activity change, negative = inhibition: % is set by controls: 0 for no effect and ±100 for the full control effect)). Details: ALDH inhibition qHTS; series mostly up to 47.3 µM; activity change, negative = inhibition: at the top concentration.

Structure (SMILES)	Potency	activity change, negative = inhibition [%]	outcome
O=[N+]([O-])c1ccc2nc(N3CCNCC3)ccc2c1	15.9 µM (active)		
CCOC(=O)c1ncn2c1[C@@H]1CCCN1C(=O)c1cc(OC)ccc1-2		-10.9	
COC1=C[C@@H]2[C@@H]3Cc4ccc(OC)c(O)c4[C@]2(CCN3C)CC1=O			inactive
CC(=O)O[C@H]1CC[C@@]2(CI)C(=CC[C@@H]3[C@@H]2CC[C@]2(C)C(=O)CC[C@@H]32)C1	10.1 µM (active)		
N#Cc1ccc(N2CCN(C(=O)COc3ccc4[nH]cc(CCN)c4c3)CC2)cc1		-10.9	
COc1ccc2c(C(=O)c3ccc(Cl)cc3)c(C)n(CC(=O)O)c2c1		-4.41	
Cc1c(N[C@@H](c2nnc(-c3ccc(C#N)cc3)o2)[C@H](C)O)ccc(C#N)c1Cl			inactive
